# Source: PubChem BioAssay (EPA / NIEHS)
# “And” between values parts separate entries of the source, which are not always exact repeats. Equal values may be shown once. Records with an inconclusive call do not appear. The source holds several records for some structures; these can differ, active in one and inactive in another. The source made the active and inactive calls. The calls were made as follows: active = hit-call score of the fitted dose curve at least 0.9, where 1 is the maximum; inconclusive = response in the unintended direction; inactive = score below 0.9.
# Assays:
# [1] = molecular target: human Aurora Kinase A - serine/threonine-protein Kinase 6 (AurA), AURKA (gene 6790) (UniProt O14965); assay: NVS_ENZ_hAurA: NovaScreen (NVS) Enzymatic Assay for human Aurora Kinase A - serine/threonine-protein Kinase 6 (AurA) (AID 2283142)
# Sequence of human Aurora Kinase A - serine/threonine-protein Kinase 6 (AurA), AURKA (gene 6790) (O14965 whole entry, looked up): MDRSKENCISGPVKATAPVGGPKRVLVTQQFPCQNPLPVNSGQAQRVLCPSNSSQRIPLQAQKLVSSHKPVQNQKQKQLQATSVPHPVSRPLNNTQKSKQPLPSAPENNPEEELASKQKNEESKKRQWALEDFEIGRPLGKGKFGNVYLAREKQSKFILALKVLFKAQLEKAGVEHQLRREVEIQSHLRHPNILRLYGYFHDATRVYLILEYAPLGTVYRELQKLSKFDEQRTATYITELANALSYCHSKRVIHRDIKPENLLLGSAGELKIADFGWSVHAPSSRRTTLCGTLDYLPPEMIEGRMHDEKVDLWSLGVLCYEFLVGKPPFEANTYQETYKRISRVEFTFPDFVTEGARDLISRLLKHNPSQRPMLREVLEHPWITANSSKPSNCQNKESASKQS
# Method: (§1) NVS_ENZ_hAurA is a biochemical, single-readout assay that uses extracted gene-proteins in a cell-free assay. Measurements were taken 1 hour after chemical dosing in a 384-well plate.NVS_ENZ_hAurA is one of one assay component(s) measured or calculated from the NVS_ENZ_hAurA assay. It is designed to make measurements of enzyme activity, a form of enzyme reporter, as detected with fluorescence intensity signals by Fluorescence and electrophoretic mobility shift technology.Data from the assay component NVS_ENZ_hAurA was analyzed into 1 assay endpoint. This assay endpoint, NVS_ENZ_hAurA, was analyzed in the positive analysis fitting direction relative to DMSO as the negative control and baseline of activity. Using a type of enzyme reporter, loss-of-signal activity can be used to understand changes in the enzymatic activity as they relate to the gene AURKA. Furthermore, this assay endpoint can be referred to as a primary readout, because this assay has produced multiple assay endpoints where this one serves a enzymatic activity function. To generalize the intended target to other relatable targets, this assay endpoint is annotated to the kinase intended target family, where the subfamily is serine/threonine kinase.
# (§2) Binding assays used specific radioligands (tritiated, iodinated) with non-radioactive competitive displacement ligands in agonist or antagonist protocols (as indicated) and various reference compounds and inhibitors to titrate specific binding to receptors and transporters. Most enzyme assays (CYPs, kinases, phosphatases, proteases, HDACs) used recombinant protein and specific substrates (fluorescence mostly, some colorimetric and radioactive) and inhibitors, followed by a biochemical separation of substrate and product. All assays for the biochemical HTS were initially run in duplicate at a single concentration (10 uM for CYP450 assays and 25 uM for all others). Assay-chemical combinations meeting a pre-defined threshold (e.g., 30% inhibition and other criteria defined below) were then run in singleton concentration-response format with maximum concentration of 20 uM for CYPs and 50 uM for all others. Each assay was run with positive and negative controls, and concurrent controls on every plate. The follow-up (secondary) screen tested active chemical-pairs in concentration series, as well as a few additional assays not tested in the primary screen, some selected negative inactives, and several cases re-run in the concentration series for confirmatory purposes.
# [2] = molecular target: human Dual Specificity Protein Phosphatase 3 (DUSP3), DUSP3 (gene 1845) (UniProt P51452); assay: NVS_ENZ_hDUSP3: NovaScreen (NVS) Enzymatic Assay for human Dual Specificity Protein Phosphatase 3 (DUSP3) (AID 2283152);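 also: phosphatase activity of recombinant human DUSP3 on a fluorogenic substrate without cells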
# Sequence of human Dual Specificity Protein Phosphatase 3 (DUSP3), DUSP3 (gene 1845) (P51452 whole entry, looked up): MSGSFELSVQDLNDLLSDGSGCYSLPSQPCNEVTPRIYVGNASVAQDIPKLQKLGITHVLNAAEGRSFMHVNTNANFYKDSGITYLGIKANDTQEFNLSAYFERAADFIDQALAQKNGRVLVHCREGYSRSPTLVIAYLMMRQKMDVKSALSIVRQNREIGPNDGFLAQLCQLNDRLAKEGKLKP
# Method: NVS_ENZ_hDUSP3 is a biochemical, single-readout assay that uses extracted gene-proteins in a cell-free assay. Measurements were taken 0 hour after chemical dosing in a 96-well plate.NVS_ENZ_hDUSP3 is one of one assay component(s) measured or calculated from the NVS_ENZ_hDUSP3 assay. It is designed to make measurements of enzyme activity, a form of enzyme reporter, as detected with fluorescence intensity signals by Fluorescence technology.Data from the assay component NVS_ENZ_hDUSP3 was analyzed into 1 assay endpoint. This assay endpoint, NVS_ENZ_hDUSP3, was analyzed in the positive analysis fitting direction relative to DMSO as the negative control and baseline of activity. Using a type of enzyme reporter, loss-of-signal activity can be used to understand changes in the enzymatic activity as they relate to the gene DUSP3. Furthermore, this assay endpoint can be referred to as a primary readout, because this assay has produced multiple assay endpoints where this one serves a enzymatic activity function. To generalize the intended target to other relatable targets, this assay endpoint is annotated to the phosphatase intended target family, where the subfamily is dual-specific phosphatase.
# as §2, with “Assay-chemical combinations meeting a pre-defined threshold (e.g., 30% inhibition and other criteria defined below) were then run in singleton concentration-response format with maximum concentration of 20 uM for CYPs and 50 uM for all others.” left out
# [3] = molecular target: human Elastase, ELANE (gene 1991) (UniProt P08246); assay: NVS_ENZ_hElastase: NovaScreen (NVS) Enzymatic Assay for human Elastase (AID 2283153)
# Sequence of human Elastase, ELANE (gene 1991) (P08246 whole entry, looked up): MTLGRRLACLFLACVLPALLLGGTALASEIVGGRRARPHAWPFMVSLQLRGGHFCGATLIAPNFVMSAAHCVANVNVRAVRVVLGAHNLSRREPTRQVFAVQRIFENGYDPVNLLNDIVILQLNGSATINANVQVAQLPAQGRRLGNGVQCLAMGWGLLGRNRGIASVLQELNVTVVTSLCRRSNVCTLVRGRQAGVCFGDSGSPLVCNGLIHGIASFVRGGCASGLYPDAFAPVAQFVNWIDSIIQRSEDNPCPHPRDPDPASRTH
# Method in brief: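 Concentration-response to 50 uM max, run singly for chemicals passing a threshold (e.g., 30% inhibition) in a duplicate 25 uM single-point screen. Neutrophil-derived human elastase, absorbance read-out of enzyme activity at 1.5 h; DMSO baseline.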
# [4] = molecular target: human Casein Kinase 1-delta (CK1D), CSNK1D (gene 1453) (UniProt P48730); assay: NVS_ENZ_hCK1D: NovaScreen (NVS) Enzymatic Assay for human Casein Kinase 1-delta (CK1D) (AID 2283148)
# Sequence of human Casein Kinase 1-delta (CK1D), CSNK1D (gene 1453) (P48730 whole entry, looked up): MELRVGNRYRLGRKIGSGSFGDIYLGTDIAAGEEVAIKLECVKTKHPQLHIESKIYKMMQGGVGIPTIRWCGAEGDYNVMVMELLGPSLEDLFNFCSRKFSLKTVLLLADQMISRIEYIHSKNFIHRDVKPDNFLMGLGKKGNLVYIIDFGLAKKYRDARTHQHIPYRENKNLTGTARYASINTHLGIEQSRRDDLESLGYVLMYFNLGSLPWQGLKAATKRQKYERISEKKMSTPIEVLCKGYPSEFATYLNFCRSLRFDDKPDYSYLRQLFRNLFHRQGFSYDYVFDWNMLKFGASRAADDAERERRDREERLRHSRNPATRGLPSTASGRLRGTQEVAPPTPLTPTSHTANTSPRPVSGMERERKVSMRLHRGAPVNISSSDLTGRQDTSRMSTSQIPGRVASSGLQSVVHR
# Method in brief: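 Recombinant human CK1-delta, cell-free; fluorescent substrate with electrophoretic mobility-shift separation of product, read 1 h after dosing. Single 25 uM duplicate screen, then concentration-response up to 50 uM; loss of signal vs DMSO.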
# [5] = molecular target: human Casein Kinase 2- alpha 2 beta 2 (CK2a2b2), CSNK2A1 (gene 1457) (UniProt P68400); assay: NVS_ENZ_hCK2a2b2: NovaScreen (NVS) Enzymatic Assay for human Casein Kinase 2- alpha 2 beta 2 (CK2a2b2) (AID 2283147)
# Sequence of human Casein Kinase 2- alpha 2 beta 2 (CK2a2b2), CSNK2A1 (gene 1457) (P68400 whole entry, looked up): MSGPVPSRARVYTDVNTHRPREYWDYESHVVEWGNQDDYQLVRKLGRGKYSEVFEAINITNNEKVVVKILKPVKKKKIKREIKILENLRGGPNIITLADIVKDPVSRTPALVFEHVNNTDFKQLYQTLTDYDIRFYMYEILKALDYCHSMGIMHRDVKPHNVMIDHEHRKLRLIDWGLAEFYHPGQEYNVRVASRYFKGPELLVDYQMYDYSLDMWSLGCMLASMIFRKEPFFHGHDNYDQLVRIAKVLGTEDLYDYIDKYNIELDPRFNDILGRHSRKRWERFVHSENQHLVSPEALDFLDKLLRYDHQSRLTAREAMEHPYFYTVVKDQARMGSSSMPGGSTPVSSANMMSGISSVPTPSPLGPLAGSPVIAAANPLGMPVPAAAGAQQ
# Method in brief: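 Compounds were first screened in duplicate at 25 uM, and those passing the threshold were re-tested in concentration series up to a 50 uM maximum. Kinase activity of recombinant human CK2 α2β2 was measured 1 h after dosing by fluorescent substrate/product mobility-shift separation.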
# [6] = molecular target: human Caspase 8 (CASP8), CASP8 (gene 841) (UniProt Q14790); assay: NVS_ENZ_hCASP8: NovaScreen (NVS) Enzymatic Assay for human Caspase 8 (CASP8) (AID 2283146)
# Sequence of human Caspase 8 (CASP8), CASP8 (gene 841) (Q14790 whole entry, looked up): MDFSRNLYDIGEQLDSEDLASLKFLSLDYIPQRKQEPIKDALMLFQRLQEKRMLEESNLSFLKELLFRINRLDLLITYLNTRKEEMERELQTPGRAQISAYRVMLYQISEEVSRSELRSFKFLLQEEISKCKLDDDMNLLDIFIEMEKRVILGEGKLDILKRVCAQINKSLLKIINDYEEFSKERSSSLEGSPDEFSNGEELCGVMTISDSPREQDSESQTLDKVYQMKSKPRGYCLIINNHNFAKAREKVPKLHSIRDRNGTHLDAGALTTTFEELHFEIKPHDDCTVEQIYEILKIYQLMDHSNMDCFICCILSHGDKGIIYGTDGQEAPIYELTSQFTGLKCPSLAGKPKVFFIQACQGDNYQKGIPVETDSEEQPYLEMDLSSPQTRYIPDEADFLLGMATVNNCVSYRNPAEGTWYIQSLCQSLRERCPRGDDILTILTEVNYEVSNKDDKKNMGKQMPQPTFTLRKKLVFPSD
# Method in brief: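 The primary screen tested compounds in duplicate at a single 25 uM concentration, with actives followed up in concentration series. Activity of recombinant (E. coli) protease was measured by fluorescence 1 h post-dose, as signal loss against DMSO.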
# [7] = molecular target: human Colony Stimulating Factor 1 Receptor (CSF1R), CSF1R (gene 1436) (UniProt P07333); assay: NVS_ENZ_hCSF1R: NovaScreen (NVS) Enzymatic Assay for human Colony Stimulating Factor 1 Receptor (CSF1R) (AID 2283150)
# Sequence of human Colony Stimulating Factor 1 Receptor (CSF1R), CSF1R (gene 1436) (P07333 whole entry, looked up): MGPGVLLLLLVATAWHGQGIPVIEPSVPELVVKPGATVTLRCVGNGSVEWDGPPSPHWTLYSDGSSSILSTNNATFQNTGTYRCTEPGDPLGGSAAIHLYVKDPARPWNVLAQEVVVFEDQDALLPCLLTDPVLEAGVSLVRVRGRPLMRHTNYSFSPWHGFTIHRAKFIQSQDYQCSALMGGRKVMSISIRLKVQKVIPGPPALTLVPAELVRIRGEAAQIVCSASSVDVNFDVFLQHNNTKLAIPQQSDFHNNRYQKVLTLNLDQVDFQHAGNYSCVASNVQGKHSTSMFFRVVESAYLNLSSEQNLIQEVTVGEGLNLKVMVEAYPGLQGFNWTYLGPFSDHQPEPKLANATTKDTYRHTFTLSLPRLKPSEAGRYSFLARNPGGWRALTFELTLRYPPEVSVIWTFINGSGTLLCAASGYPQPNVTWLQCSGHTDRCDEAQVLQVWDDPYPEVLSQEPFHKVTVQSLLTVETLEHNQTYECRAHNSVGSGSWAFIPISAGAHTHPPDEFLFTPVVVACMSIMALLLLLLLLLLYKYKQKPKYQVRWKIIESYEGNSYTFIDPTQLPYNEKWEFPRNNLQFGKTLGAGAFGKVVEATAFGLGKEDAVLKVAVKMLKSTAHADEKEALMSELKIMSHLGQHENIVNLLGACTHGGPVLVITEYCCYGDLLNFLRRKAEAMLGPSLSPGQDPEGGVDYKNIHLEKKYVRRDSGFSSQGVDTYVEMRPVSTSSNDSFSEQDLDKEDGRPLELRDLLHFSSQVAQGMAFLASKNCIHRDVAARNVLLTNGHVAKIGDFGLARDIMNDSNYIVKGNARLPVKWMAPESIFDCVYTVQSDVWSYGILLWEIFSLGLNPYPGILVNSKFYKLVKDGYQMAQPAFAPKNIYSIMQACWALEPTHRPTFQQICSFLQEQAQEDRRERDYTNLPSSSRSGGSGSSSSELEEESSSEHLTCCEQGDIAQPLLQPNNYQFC
# Method in brief: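 Compounds screened in duplicate at 25 uM, then concentration-response (top 50 uM) for those passing threshold such as 30% inhibition; recombinant CSF1R activity measured 1 h post-dosing via fluorescent substrate/product mobility-shift separation, loss of signal versus DMSO.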
# [8] = molecular target: human Epidermal Growth Factor Receptor (EGFR), EGFR (gene 1956) (UniProt P00533); assay: NVS_ENZ_hEGFR: NovaScreen (NVS) Enzymatic Assay for human Epidermal Growth Factor Receptor (EGFR) (AID 2283151)
# Sequence of human Epidermal Growth Factor Receptor (EGFR), EGFR (gene 1956) (P00533 whole entry, looked up): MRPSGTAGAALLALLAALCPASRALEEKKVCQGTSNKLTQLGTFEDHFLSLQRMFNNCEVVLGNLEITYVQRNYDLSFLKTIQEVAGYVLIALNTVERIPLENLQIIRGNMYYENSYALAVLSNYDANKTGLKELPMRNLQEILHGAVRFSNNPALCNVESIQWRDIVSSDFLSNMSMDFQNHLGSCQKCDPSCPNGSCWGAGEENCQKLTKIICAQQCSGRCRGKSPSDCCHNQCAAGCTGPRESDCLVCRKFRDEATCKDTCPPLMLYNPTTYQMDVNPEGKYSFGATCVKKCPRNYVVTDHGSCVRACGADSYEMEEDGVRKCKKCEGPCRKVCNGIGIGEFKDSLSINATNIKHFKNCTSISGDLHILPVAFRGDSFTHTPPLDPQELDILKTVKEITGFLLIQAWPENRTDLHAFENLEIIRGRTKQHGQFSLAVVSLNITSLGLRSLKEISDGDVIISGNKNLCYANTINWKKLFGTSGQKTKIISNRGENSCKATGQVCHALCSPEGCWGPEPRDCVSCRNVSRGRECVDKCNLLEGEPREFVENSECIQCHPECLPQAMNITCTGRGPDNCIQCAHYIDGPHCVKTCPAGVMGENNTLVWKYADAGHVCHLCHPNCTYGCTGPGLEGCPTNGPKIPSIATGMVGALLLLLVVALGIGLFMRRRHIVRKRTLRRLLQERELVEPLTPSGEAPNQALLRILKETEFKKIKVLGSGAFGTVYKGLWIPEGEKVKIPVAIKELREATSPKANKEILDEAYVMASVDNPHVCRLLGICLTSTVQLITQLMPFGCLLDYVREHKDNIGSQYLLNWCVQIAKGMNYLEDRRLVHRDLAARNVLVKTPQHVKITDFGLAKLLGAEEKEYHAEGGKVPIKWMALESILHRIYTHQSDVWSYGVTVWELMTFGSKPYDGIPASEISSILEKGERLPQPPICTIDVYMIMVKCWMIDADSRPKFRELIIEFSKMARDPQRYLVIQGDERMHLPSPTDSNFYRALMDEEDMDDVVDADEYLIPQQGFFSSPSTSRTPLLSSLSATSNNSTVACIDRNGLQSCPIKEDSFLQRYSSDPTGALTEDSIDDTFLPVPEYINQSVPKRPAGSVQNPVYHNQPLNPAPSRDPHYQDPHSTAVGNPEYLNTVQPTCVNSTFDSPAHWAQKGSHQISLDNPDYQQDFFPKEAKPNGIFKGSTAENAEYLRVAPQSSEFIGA
# Method in brief: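 Cell-free kinase assay, fluorescence plus electrophoretic mobility shift separating substrate and product, read 1 hour after dosing; loss of signal vs DMSO. Duplicate screen at 25 uM, then concentration-response to 50 uM.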
# CDK2 (gene 1017) = CDK2 (gene 1017) (UniProt P24941); assay: NVS_ENZ_hCDK2: NovaScreen (NVS) Enzymatic Assay for human Cyclin-Cependent Kinase 2 (CDK2) (AID 2283144)
# Method: as §1, with “NVS_ENZ_hCDK2” for “NVS_ENZ_hAurA”, “plate.NVS_ENZ_hCDK2” for “plate.NVS_ENZ_hAurA”, “NVS_ENZ_hCDK2,” for “NVS_ENZ_hAurA,”, “CDK2.” for “AURKA.”, “kinase. […]” for “kinase.”
# [9] = molecular target: human Ephrin type-B Receptor 1 (EphB1), EPHB1 (gene 2047) (UniProt P54762); assay: NVS_ENZ_hEphB1: NovaScreen (NVS) Enzymatic Assay for human Ephrin type-B Receptor 1 (EphB1) (AID 2283154)
# Method: as §1, with “NVS_ENZ_hEphB1” for “NVS_ENZ_hAurA”, “plate.NVS_ENZ_hEphB1” for “plate.NVS_ENZ_hAurA”, “NVS_ENZ_hEphB1,” for “NVS_ENZ_hAurA,”, “EPHB1.” for “AURKA.”, “receptor tyrosine” for “serine/threonine”
# as §2, with “Assay-chemical combinations meeting a pre-defined threshold (e.g., 30% inhibition and other criteria defined below) were then run in singleton concentration-response format with maximum concentration of 20 uM for CYPs and 50 uM for all others.” left out
structure (smiles),measurement,setting,value
O=C(O)C(F)(F)C(F)(F)C(F)(F)C(F)(F)C(F)(F)C(F)(F)C(F)(F)F,outcome,[1],inactive
same,outcome,[2],inactive
same,outcome,[3],inactive
CCOc1nc(NC)nc(NC(=O)NS(=O)(=O)c2ccccc2C(=O)OC)n1,AC50,[4],18.4 µM (active)
N#Cc1c(Cl)c(Cl)c(Cl)c(C#N)c1Cl,outcome,[1],inactive
same,AC50,[5],33.6 µM (active)
same,AC50,[2],17.7 µM (active)
C[C@H]1[C@H](c2ccc(Cl)cc2)SC(=O)N1C(=O)NC1CCCCC1,outcome,[6],inactive
O=S(=O)(O)C(F)(F)C(F)(F)C(F)(F)C(F)(F)C(F)(F)C(F)(F)C(F)(F)C(F)(F)F,AC50,[1],25.4 µM (active) and 27.4 µM (active)
same,outcome,[6],inactive
same,AC50,[4],22 µM (active) and 39 µM (active)
same,AC50,[7],18.6 µM (active) and 43.9 µM (active)
same,AC50,[8],25 µM (active) and 17.4 µM (active)
same,AC50,[2],35.6 µM (active)
same,outcome,[2],inactive
same,outcome,[3],inactive
O=C(NC(=O)c1c(F)cccc1F)Nc1ccc(OC(F)(F)C(F)OC(F)(F)F)c(Cl)c1 (configuration not stated),outcome,[3],inactive
CC1(C)C(C=C(Cl)Cl)C1C(=O)OC(C#N)c1ccc(F)c(Oc2ccccc2)c1 (configuration not stated),outcome,[7],inactive
same,outcome,[3],inactive
O=C1c2ccccc2C(=O)N1SC(Cl)(Cl)Cl,outcome,[6],inactive
CC(C)N(C(=O)COc1nnc(C(F)(F)F)s1)c1ccc(F)cc1,outcome,CDK2 (gene 1017),inactive
O=C(O)COc1ccc(Cl)cc1Cl,AC50,[5],19.7 µM (active)
same,outcome,[9],inactive
O=C(Nc1ccccc1)Nc1cnns1,outcome,[1],inactive
same,AC50,[5],10.9 µM (active)
CC[C@H](C)[C@H]1O[C@]2(C=C[C@@H]1C)C[C@@H]1C[C@@H](C/C=C(\C)[C@@H](O[C@H]3C[C@H](OC)[C@@H](O[C@H]4C[C@H](OC)[C@@H](O)[C@H](C)O4)[C@H](C)O3)[C@@H](C)/C=C/C=C3\CO[C@@H]4[C@H](O)C(C)=C[C@@H](C(=O)O1)[C@]34O)O2 (tested in a mixture with another compound),AC50,[2],2.74 µM (active)
same,outcome,[9],inactive
